Source: PubChem BioAssay (several laboratories)
MazF activator = MazEF (E. coli) toxin RNase activation. hit rate 0.32% among 350,000. activation, % at 20 µM. P0AE70. FAM/BHQ RNA-DNA oligo cleavage fluorescence, 5 h; in the data active means activation above about 50%
Target sequence (P0AE70 whole entry, looked up): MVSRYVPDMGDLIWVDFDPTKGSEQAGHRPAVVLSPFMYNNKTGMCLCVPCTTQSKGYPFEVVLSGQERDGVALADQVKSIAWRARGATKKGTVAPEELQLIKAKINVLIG
DUSP3 inh = blocks human VHR1 dual specificity phosphatase; recombinant VHR phosphatase, pNPP absorbance; inhibition, % at 13.3 µM; hit rate 0.52% among 290,000; AID 1654; in the data active means inhibition above about 50%
Target sequence (P51452 whole entry, looked up): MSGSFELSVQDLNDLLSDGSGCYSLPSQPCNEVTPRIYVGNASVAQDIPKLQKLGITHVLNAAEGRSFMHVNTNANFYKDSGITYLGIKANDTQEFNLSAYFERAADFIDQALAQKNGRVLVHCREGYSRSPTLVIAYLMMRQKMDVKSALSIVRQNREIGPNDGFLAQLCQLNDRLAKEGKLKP
3CLpro inhibitor = SARS-CoV 3CLpro protease inhibition; P0C6X7; recombinant SARS-CoV 3CLpro, quenched FRET peptide cleavage; inhibition, % at 6 µM; hit rate 0.14% among 290,000; in the data active means inhibition above about 12%
PfHsp40 rescue = restores yeast growth despite PfHsp40 toxicity | S. cerevisiae expressing PfHsp40, growth rescue, ATP luminescence | growth rescue, % at 12.5 µM | hit rate 0.68% among 340,000 | AID 504582; in the data active means growth rescue above about 28%, passing the limit was not always enough;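 further: yeast W303a lacking pdr1 and pdr3 grown in galactose medium; growth measured after three days at 30 °C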
BH1578 lux ind = quorum light induction in luxS cqsA deficient V. cholerae. V. cholerae BH1578 lux reporter, luminescence, 6 h. activation, % at 18.7 µM. hit rate 0.16% among 350,000; in the data active means activation mostly above about 9.7%, no sharp cut-off
BJeLR viability = BJeLR cell viability loss; BJeLR (HRASV12) viability, CellTiter-Glo ATP luminescence, 48 h; inhibition, % (no concentration beside the values); hit rate 0.17% among 300,000; in the data active means inhibition above about 50%
* = called active by the depositor; i = inactive; / = no result given; + = active, no number. In the library only some 1.7% were active in any assay of this set; here they are far more common.

SMILES | MazF activator | DUSP3 inh | 3CLpro inhibitor | PfHsp40 rescue | BH1578 lux ind | BJeLR viability
CCNC(=O)C1(C)CCCN(Cc2csc3ccccc23)C1 (configuration not stated) | / | / | / | / | i | /
Cc1ccn2c(Cc3ccccc3)c(-c3ccc(F)cc3)nc2c1 | -5.6 | / | / | / | -0.4 | /
CCCOC(=O)c1ccc(NC(=O)CCOc2ccccc2)cc1 | -1.4 | 21.8 | 4.4 | 6.2 | 0.1 | 1.8
Cc1c(C(=O)NCc2ccc3c(c2)OCCO3)sc(=O)n1Cc1ccc(S(=O)(=O)N(C)C)cc1 | / | / | / | / | -0.4 | /
Cn1c(N)c(C(=O)COC(=O)c2ccco2)c(=O)n(C)c1=O | 2.7 | 57.1* | 3.6 | -1.2 | -0.1 | 6.4
COc1cc(/C=C/CN2CCC(CO)(CC3CCCCO3)CC2)ccc1O (configuration not stated) | -21.3 | 51.4* | 8.9 | -0.2 | 1.4 | -0.6
O=C(O)c1cccc2c1Cc1cc([N+](=O)[O-])ccc1-2 | -22.8 | / | / | 118.0* | i | /
O=S(=O)(c1ccc(F)cc1)N1CCCC1 | 9.7 | 8.1 | -5.2 | 37.0* | -0.4 | -9.0
COc1ccc(NS(=O)(=O)c2cccc(C(=O)N/N=C(\C)c3cccnc3)c2)cc1 | 0.9 | / | / | 0.8 | i | /
OCC1(CCc2ccccc2)CCCN(C/C=C/c2ccccc2)C1 (configuration not stated) | 2.2 | 57.0* | -8.5 | -0.3 | i | -14.4
CCOc1cccc(C2C(C(=O)c3ccc(C)o3)=C(O)C(=O)N2c2nccs2)c1 (configuration not stated) | + | -9.4 | 6.0 | -0.7 | i | -5.1
CN(CC(=O)N1CCN(Cc2ccccc2)CC1)C(=O)Cc1ccc(Cl)c(Cl)c1 | 0.5 | / | / | 0.5 | -1.6 | /
O=C(C1=C(O)C(=O)N(c2nccs2)C1c1ccccc1)c1cc2ccccc2o1 (configuration not stated) | 227.0* | 16.6 | -6.3 | -0.3 | i | 2.5
O=C(NC1CC1)c1cccc(Oc2ccccc2)c1 | -8.2 | 7.9 | -1.1 | 77.0* | i | -10.7
CC(C)[C@H]1C=C(C(=O)O)O[C@@H](OCCCCO)C1 | -1.6 | 3.3 | / | 55.9* | i | 14.6
Cc1c(OCC(=O)NCc2cccnc2)ccc2c3c(c(=O)oc12)CCCC3 | 17.2 | 9.2 | -2.2 | -1.1 | -0.3 | -1.4
O=c1cc(CSc2ccc(Cl)cc2)nc(-c2ccccn2)[nH]1 | 4.2 | 15.5 | 2.3 | 325.0* | 1.4 | 19.0
CC1(N=Cc2cc(Cl)ccc2O)COP(=O)(NC2CCCC2)OC1 (configuration not stated) | 9.8 | / | / | -1.1 | i | /
O=C(Nc1nc2ccccc2s1)c1cccc(S(=O)(=O)N2CCc3ccccc32)c1 | -8.8 | 15.2 | 0.2 | 0.4 | -0.4 | 2.9
Nc1c(C(=O)O)sc2nc3c(cc12)CCCC3 | 12.1 | 25.0 | -0.4 | / | -0.6 | -3.0
O=C(NC(Cc1ccccc1)C(=O)O)/C(=C/c1ccc([N+](=O)[O-])cc1)NC(=O)c1ccccc1Br (configuration not stated) | 0.5 | 18.4 | 0.9 | 0.0 | -0.5 | -9.9
CC1CCC/C(=N\NC(=O)COc2ccccc2Cl)C1 (configuration not stated) | -2.3 | 50.8* | -1.9 | -1.1 | i | -3.0
Cc1nc2c([N+](=O)[O-])c(C)c(C)cc2[nH]1 | 4.8 | 13.0 | -2.2 | / | -0.4 | 0.7
O=C(Nc1cccc2c1CCCC2)c1ccco1 | -0.7 | -9.8 | 1.6 | 0.1 | -0.9 | 2.0
CCc1cc(C(=O)Nc2nc(-c3ccccn3)cs2)sc1C | -5.0 | / | / | 364.9* | i | /
SMILES | MazF activator | DUSP3 inh | 3CLpro inhibitor | PfHsp40 rescue | BH1578 lux ind | BJeLR viability
Cc1cc(C(=O)N/N=C/c2cc(Br)c(Br)o2)n[nH]1 | -13.3 | 30.6 | -1.2 | 0.5 | -0.2 | 2.9
COc1cccc(C2=CC(c3ccc(N(C)C)cc3)n3nnnc3N2)c1 (configuration not stated) | 181.6* | 25.0 | 1.3 | -0.4 | 4.3 | -5.4
C[C@H](NC(=O)[C@@H]1Cc2ccccc2CN1)C(=O)NC1CCCCC1 | 6.7 | 52.7* | -2.3 | -0.5 | i | 9.3
COc1ccc(C(=O)NC2CCN(S(=O)(=O)c3ccc(F)cc3)CC2)cc1 | 3.9 | 21.9 | -4.3 | -0.1 | -0.3 | -0.8
COc1cccc(N=Nc2ccc(O)c3ncccc23)c1 | 6.5 | 39.4 | -1.9 | 1.0 | -0.2 | 65.5*
O=C1c2ccccc2NC(c2ccc(-c3ccccc3F)o2)N1O (configuration not stated) | 5.7 | / | / | 119.8* | -0.8 | /
